Results from PubChem BioAssay AID1159580 (chemical genetic matrix, 2015).
Several values for one entry are separate records, joined by “and”; a condition that tells them apart may be missing. Equal values may be shown once. Among all 5,500 compounds or so, about 2,000 (36%) were called active. Not shown: some 18% with an inconclusive outcome. Rule as the data show it: active = normalized growth mostly below about 0.91 (no sharp cut-off); inconclusive = no clear call, values can overlap the other calls; inactive = mostly above about 0.92. The list shows a part of the results.

Assay: chemical genetic growth profiling, strain panel (AID 1159580);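 also: tested at 20 µM; growth read once vehicle control cultures reached saturation at 30 °C; 1 = growth at the plate median or of vehicle wells; lower values mean less growth of the strain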
Conditions: growth OD

Measured: normalized growth

CCN(Cc1ccncc1)C(=O)C(CO)c1ccccc1 (stereo unspecified)
inactive: S. cerevisiae deletion strains, locus YJR075W, strain HOC1, hits give low values 0.989 | S. cerevisiae deletion strains, locus YKL009W, strain mrt4, hits give low values 1.01 | S. cerevisiae deletion strains, locus YKL068W, hits give low values 0.982 | S. cerevisiae deletion strains, locus YKL085W, strain MDH1 (second series), hits give low values 0.977 | S. cerevisiae deletion strains, locus YKL085W, strain MDH1, hits give low values 0.977 | S. cerevisiae deletion strains, locus YKL160W, strain elf1, hits give low values 1.02 | S. cerevisiae deletion strains, locus YKL190W, strain CNB1, hits give low values 0.992 | S. cerevisiae deletion strains, locus YKR001C, strain vps1, hits give low values 0.999 | S. cerevisiae deletion strains, locus YKR026C, strain gcn3, hits give low values 1.04 | S. cerevisiae deletion strains, locus YKR091W, strain srl3, hits give low values 1.02 | S. cerevisiae deletion strains, locus YLL001W, strain dnm1, hits give low values 1.02 | S. cerevisiae deletion strains, locus YLL026W, hits give low values 1.03 | S. cerevisiae deletion strains, locus YLL041C, strain sdh2, hits give low values 1.02 | S. cerevisiae deletion strains, locus YLR027C, strain aat2, hits give low values 1.02 | S. cerevisiae deletion strains, locus YLR039C, strain RIC1, hits give low values 0.977 | S. cerevisiae deletion strains, locus YLR058C, strain SHM2, hits give low values 0.998 | S. cerevisiae deletion strains, locus YLR102C, strain apc9, hits give low values 0.991 | S. cerevisiae deletion strains, locus YLR113W, strain HOG1, hits give low values 0.988 | S. cerevisiae deletion strains, locus YLR221C, strain rsa3, hits give low values 1.03 | S. cerevisiae deletion strains, locus YLR258W, strain gsy2, hits give low values 1.05 | S. cerevisiae deletion strains, locus YLR262C, strain YPT6 (second series), hits give low values 1.07 | S. cerevisiae deletion strains, locus YLR262C, strain YPT6, hits give low values 1.01 | S. cerevisiae deletion strains, locus YLR268W, strain sec22, hits give low values 0.954 | S. cerevisiae deletion strains, locus YLR320W, strain mms22, hits give low values 1.02 | S. cerevisiae deletion strains, locus YLR330W, strain CHS5, hits give low values 0.991 | S. cerevisiae deletion strains, locus YLR342W, strain FKS1 (second series), hits give low values 1.05 | S. cerevisiae deletion strains, locus YLR342W, strain FKS1, hits give low values 1.02 | S. cerevisiae deletion strains, locus YLR357W, strain rsc2, hits give low values 1.04 | S. cerevisiae deletion strains, locus YLR370C, strain arc18, hits give low values 1.03 | S. cerevisiae deletion strains, locus YLR371W, strain rom2, hits give low values 0.989 | S. cerevisiae deletion strains, locus YLR384C, strain iki3, hits give low values 1.03 | S. cerevisiae deletion strains, locus YLR418C, strain cdc73, hits give low values 0.995 | S. cerevisiae deletion strains, locus YML016C, strain PPZ1, hits give low values 1 | S. cerevisiae deletion strains, locus YML032C, strain rad52, hits give low values 0.978 | S. cerevisiae deletion strains, locus YML120C, strain ndi1, hits give low values 1.03 | S. cerevisiae deletion strains, locus YML124C, strain tub3, hits give low values 0.997 | S. cerevisiae deletion strains, locus YMR058W, strain fet3, hits give low values 1.02 | S. cerevisiae deletion strains, locus YMR078C, strain ctf18, hits give low values 0.999 | S. cerevisiae deletion strains, locus YMR125W, strain sto1, hits give low values 1.03 | S. cerevisiae deletion strains, locus YMR129W, hits give low values 1.02 | S. cerevisiae deletion strains, locus YMR205C, strain PFK2, hits give low values 1.05 | S. cerevisiae deletion strains, locus YMR223W, strain ubp8, hits give low values 1.02 | S. cerevisiae deletion strains, locus YMR231W, strain pep5, hits give low values 1.03 | S. cerevisiae deletion strains, locus YMR263W, strain SAP30, hits give low values 0.999 and 1 | S. cerevisiae deletion strains, locus YMR307W, strain GAS1, hits give low values 1.05 and 1.01 | S. cerevisiae deletion strains, locus YNL067W, strain RPL9B, hits give low values 0.98 | S. cerevisiae deletion strains, locus YNL071W, strain lat1, hits give low values 1.03 | S. cerevisiae deletion strains, locus YNL128W, strain TEP1, hits give low values 0.985 | S. cerevisiae deletion strains, locus YNL153C, strain GIM3, hits give low values 0.992 | S. cerevisiae deletion strains, locus YNL175C, strain NOP13, hits give low values 0.995 | S. cerevisiae deletion strains, locus YNL183C, strain NPR1, hits give low values 0.944 | S. cerevisiae deletion strains, locus YNL197C, strain WHI3, hits give low values 1.02 | S. cerevisiae deletion strains, locus YNL209W, strain ssb2, hits give low values 1.04 | S. cerevisiae deletion strains, locus YNL224C, strain SQS1, hits give low values 1 | S. cerevisiae deletion strains, locus YNL233W, strain BNI4, hits give low values 1 | S. cerevisiae deletion strains, locus YNL248C, strain rpa49, hits give low values 1.02 | S. cerevisiae deletion strains, locus YNL250W, strain rad50, hits give low values 0.982 | S. cerevisiae deletion strains, locus YNL271C, strain bni1, hits give low values 0.982 | S. cerevisiae deletion strains, locus YNL298W, strain CLA4, hits give low values 1 | S. cerevisiae deletion strains, locus YNL307C, strain MCK1, hits give low values 0.994 | S. cerevisiae deletion strains, locus YNL322C, strain KRE1 (second series), hits give low values 1.03 | S. cerevisiae deletion strains, locus YNL322C, strain KRE1, hits give low values 0.992 | S. cerevisiae deletion strains, locus YNR049C, strain mso1, hits give low values 1.04 | S. cerevisiae deletion strains, locus YNR052C, strain pop2, hits give low values 0.991 | S. cerevisiae deletion strains, locus YOL006C, strain TOP1, hits give low values 0.948 | S. cerevisiae deletion strains, locus YOL012C, strain htz1 0.82 | S. cerevisiae deletion strains, locus YOL147C, strain pex11, hits give low values 0.986 | S. cerevisiae deletion strains, locus YOR001W, strain rrp6, hits give low values 1.02 | S. cerevisiae deletion strains, locus YOR061W, strain CKA2, hits give low values 0.988 | S. cerevisiae deletion strains, locus YOR069W, strain VPS5, hits give low values 1 | S. cerevisiae deletion strains, locus YOR070C, strain gyp1, hits give low values 1.02 | S. cerevisiae deletion strains, locus YOR080W, strain dia2, hits give low values 1.03 | S. cerevisiae deletion strains, locus YOR083W, strain WHI5 (second series), hits give low values 1 | S. cerevisiae deletion strains, locus YOR083W, strain WHI5, hits give low values 1.01 | S. cerevisiae deletion strains, locus YOR106W, strain vam3, hits give low values 1.03 | S. cerevisiae deletion strains, locus YOR136W, strain idh2, hits give low values 0.997 | S. cerevisiae deletion strains, locus YOR144C, strain elg1, hits give low values 0.992 | S. cerevisiae deletion strains, locus YOR184W, strain ser1, hits give low values 1.01 | S. cerevisiae deletion strains, locus YOR231W, strain MKK1, hits give low values 0.987 | S. cerevisiae deletion strains, locus YOR265W, strain rbl2, hits give low values 1.02 | S. cerevisiae deletion strains, locus YOR270C, strain vph1, hits give low values 1.05 | S. cerevisiae deletion strains, locus YOR290C, strain snf2, hits give low values 1.01 | S. cerevisiae deletion strains, locus YOR316C, strain cot1, hits give low values 0.984 | S. cerevisiae deletion strains, locus YPL051W, strain arl3, hits give low values 1.04 | S. cerevisiae deletion strains, locus YPL055C, strain LGE1, hits give low values 1 | S. cerevisiae deletion strains, locus YPL078C, strain atp4, hits give low values 1.02 | S. cerevisiae deletion strains, locus YPL106C, strain sse1, hits give low values 1.02 | S. cerevisiae deletion strains, locus YPL240C, strain hsp82, hits give low values 1.03 | S. cerevisiae deletion strains, locus YPL241C, strain CIN2, hits give low values 0.999 | S. cerevisiae deletion strains, locus YPL256C, strain CLN2, hits give low values 0.977 | S. cerevisiae deletion strains, locus YPR119W, strain clb2, hits give low values 0.987 | S. cerevisiae deletion strains, locus YPR141C, strain kar3, hits give low values 0.99 | S. cerevisiae deletion strains, locus YPR163C, strain tif3, hits give low values 0.982 | S. cerevisiae deletion strains, locus YPR167C, strain met16, hits give low values 0.973 | S. cerevisiae deletion strains, strain wtn01, hits give low values 0.991 | S. cerevisiae strains, strain wild type, hits give low values 0.995
